Test [1] deals with T1, Ephrin type-B receptor 2 (Homo sapiens) (UniProt P29323).
T1 sequence (whole entry): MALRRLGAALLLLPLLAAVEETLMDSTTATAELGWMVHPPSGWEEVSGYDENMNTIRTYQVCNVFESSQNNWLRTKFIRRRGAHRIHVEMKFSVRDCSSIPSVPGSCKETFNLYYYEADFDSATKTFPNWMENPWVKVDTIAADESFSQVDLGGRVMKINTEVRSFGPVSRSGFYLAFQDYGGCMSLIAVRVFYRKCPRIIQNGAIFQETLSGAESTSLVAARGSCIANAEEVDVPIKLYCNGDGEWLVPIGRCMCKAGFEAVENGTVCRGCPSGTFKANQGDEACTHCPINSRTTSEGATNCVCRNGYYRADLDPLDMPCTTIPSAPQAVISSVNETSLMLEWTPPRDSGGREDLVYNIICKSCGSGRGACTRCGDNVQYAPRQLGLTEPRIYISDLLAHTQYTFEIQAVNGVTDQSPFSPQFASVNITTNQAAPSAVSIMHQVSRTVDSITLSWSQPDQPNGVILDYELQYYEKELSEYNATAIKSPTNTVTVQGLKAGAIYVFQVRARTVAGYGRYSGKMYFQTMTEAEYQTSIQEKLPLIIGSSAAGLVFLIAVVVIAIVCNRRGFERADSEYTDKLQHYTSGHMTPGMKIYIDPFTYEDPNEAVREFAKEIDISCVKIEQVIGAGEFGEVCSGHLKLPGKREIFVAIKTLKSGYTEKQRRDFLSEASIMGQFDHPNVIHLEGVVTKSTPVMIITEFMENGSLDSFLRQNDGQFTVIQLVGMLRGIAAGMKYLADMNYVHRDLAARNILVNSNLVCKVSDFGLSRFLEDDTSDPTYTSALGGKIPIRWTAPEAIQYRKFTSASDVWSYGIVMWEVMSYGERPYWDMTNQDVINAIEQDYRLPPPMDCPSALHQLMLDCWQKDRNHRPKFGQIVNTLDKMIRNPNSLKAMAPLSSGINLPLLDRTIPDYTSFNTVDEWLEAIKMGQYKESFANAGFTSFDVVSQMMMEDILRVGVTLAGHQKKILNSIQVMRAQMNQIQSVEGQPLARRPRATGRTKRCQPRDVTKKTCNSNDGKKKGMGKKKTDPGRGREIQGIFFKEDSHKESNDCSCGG
The note with it: at 1 µM.

Test [2] addresses T1, Ephrin type-B receptor 2 (Homo sapiens). The following applies: at 10 µM.
Test [3] addresses T2, Ephrin type-B receptor 3 (Homo sapiens) (UniProt P54753).
T2 sequence (whole entry): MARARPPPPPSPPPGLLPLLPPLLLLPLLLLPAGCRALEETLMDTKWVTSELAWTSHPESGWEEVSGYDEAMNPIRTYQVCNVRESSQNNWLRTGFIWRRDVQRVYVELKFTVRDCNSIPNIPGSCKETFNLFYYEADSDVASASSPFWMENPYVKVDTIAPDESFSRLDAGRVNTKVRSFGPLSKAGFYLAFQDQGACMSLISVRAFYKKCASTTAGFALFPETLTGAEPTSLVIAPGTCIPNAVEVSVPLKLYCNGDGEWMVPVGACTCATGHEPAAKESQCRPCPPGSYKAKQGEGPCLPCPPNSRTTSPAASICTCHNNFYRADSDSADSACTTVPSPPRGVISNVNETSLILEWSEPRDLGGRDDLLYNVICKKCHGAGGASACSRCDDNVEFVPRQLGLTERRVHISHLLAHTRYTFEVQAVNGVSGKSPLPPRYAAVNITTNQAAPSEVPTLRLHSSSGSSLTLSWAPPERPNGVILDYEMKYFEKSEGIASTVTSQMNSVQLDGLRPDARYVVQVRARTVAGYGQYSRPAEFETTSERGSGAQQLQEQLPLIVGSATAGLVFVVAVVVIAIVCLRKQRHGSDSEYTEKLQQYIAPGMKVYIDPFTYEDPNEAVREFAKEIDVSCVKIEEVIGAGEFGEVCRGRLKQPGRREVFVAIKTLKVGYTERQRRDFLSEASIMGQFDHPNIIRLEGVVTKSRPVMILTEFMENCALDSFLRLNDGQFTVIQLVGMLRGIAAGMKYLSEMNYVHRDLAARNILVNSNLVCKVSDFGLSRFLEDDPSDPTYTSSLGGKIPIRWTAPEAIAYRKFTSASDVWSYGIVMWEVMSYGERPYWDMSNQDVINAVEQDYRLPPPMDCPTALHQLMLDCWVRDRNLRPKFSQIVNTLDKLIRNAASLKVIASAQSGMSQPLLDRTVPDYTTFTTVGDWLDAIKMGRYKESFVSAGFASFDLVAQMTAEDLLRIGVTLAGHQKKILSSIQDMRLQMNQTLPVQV
The note with it: at 1 µM.

For test [4], the target named is T2, Ephrin type-B receptor 3 (Homo sapiens). The note with it: at 10 µM.
The target of test [5] is T3, Ephrin type-B receptor 4 (Homo sapiens) (UniProt P54760).
T3 sequence (whole entry): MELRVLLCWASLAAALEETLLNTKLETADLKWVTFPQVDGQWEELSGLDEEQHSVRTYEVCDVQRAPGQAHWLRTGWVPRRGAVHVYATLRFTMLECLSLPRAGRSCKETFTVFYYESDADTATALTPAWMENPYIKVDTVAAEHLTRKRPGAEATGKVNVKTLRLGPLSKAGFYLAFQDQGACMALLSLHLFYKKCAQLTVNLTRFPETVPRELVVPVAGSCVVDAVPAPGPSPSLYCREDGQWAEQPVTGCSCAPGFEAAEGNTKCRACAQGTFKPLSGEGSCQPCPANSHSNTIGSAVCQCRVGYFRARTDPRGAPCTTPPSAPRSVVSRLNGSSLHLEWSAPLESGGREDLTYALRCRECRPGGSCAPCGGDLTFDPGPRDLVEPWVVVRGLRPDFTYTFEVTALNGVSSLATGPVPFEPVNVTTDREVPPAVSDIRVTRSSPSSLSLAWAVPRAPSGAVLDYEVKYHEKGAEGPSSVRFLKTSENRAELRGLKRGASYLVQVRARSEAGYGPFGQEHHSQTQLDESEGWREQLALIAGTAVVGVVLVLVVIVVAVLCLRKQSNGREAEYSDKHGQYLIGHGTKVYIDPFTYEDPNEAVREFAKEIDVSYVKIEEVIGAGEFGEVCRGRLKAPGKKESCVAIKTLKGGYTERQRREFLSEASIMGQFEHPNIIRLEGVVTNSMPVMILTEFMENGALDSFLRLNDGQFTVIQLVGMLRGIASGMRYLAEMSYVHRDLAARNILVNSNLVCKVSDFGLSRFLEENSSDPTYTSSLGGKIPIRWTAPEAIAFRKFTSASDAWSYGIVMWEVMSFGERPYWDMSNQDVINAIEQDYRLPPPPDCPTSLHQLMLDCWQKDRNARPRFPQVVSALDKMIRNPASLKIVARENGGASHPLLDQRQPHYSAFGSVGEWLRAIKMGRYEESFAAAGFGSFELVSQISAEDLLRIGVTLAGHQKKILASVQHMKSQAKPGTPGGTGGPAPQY
The note with it: at 1 µM.

The target in test [6] is T3, Ephrin type-B receptor 4 (Homo sapiens). The note with it: at 10 µM.
Test [7] deals with Receptor tyrosine-protein kinase erbB-4 (Homo sapiens) (UniProt Q15303). The note with it: at 1 µM.
Sequence of Receptor tyrosine-protein kinase erbB-4 (Homo sapiens) (Q15303 whole entry): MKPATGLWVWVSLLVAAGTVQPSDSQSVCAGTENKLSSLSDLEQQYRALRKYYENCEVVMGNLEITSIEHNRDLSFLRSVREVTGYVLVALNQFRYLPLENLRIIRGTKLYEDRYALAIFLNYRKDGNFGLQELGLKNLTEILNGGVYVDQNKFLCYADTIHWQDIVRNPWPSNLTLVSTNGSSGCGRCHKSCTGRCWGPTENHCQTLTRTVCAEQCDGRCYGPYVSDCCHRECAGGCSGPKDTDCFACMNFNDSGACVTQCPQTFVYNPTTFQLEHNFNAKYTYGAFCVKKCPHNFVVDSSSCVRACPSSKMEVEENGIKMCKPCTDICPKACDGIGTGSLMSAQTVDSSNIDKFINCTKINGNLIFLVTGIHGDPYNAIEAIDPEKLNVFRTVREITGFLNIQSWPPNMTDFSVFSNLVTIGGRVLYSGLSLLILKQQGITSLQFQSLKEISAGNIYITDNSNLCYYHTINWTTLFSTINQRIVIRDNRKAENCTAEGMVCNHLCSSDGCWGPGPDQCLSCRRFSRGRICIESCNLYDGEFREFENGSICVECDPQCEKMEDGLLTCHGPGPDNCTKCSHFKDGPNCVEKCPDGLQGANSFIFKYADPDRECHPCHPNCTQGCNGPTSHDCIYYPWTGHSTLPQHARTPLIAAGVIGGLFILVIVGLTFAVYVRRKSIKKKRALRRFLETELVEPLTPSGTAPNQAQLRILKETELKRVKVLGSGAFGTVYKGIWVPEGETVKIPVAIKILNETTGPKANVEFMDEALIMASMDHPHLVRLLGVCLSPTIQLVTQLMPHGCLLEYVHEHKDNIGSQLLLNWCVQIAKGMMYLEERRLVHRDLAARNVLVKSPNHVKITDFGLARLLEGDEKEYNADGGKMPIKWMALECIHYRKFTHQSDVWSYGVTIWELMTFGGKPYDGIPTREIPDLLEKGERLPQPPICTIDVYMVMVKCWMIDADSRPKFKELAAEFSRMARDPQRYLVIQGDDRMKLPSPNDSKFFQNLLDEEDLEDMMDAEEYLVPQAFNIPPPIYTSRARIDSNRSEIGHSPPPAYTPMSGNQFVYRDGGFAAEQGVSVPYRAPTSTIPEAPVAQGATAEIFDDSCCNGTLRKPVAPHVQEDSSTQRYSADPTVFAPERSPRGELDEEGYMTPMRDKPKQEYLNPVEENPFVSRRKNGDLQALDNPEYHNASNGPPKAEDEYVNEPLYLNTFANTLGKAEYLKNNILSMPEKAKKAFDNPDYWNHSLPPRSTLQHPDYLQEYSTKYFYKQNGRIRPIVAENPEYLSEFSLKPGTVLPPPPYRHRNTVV
Test [8] shares this target. The following applies: at 10 µM.
Test [9] deals with Focal adhesion kinase 1 (Homo sapiens) (UniProt Q05397). The following applies: at 1 µM.
Sequence of Focal adhesion kinase 1 (Homo sapiens) (Q05397 2-1052 limits assumed): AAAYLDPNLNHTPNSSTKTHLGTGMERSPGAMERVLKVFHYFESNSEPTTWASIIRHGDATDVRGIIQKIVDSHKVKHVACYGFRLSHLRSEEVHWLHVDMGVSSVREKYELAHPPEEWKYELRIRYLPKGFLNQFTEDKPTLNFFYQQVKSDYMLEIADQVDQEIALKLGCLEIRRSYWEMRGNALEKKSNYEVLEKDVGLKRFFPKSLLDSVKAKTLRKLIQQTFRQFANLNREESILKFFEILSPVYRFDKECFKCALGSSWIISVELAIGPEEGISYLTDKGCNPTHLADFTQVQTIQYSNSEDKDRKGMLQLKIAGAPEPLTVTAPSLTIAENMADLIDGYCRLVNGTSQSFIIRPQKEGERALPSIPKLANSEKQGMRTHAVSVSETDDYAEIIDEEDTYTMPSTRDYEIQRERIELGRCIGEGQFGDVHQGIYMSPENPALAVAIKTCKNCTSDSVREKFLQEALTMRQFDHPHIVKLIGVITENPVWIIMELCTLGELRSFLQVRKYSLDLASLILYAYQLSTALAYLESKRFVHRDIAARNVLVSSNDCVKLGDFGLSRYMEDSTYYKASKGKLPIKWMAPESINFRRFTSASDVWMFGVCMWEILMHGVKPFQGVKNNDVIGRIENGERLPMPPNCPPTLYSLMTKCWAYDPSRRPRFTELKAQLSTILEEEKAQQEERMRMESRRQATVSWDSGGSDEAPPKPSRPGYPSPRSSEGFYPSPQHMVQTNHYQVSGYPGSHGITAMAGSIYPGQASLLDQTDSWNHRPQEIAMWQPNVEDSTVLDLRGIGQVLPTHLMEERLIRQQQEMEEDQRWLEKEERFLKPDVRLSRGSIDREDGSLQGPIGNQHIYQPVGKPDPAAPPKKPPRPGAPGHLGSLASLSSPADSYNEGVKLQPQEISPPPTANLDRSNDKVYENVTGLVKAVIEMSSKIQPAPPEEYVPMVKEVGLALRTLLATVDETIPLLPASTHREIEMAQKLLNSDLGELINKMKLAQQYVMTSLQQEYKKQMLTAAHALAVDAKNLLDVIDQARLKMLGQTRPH

A word on the residual activity: it is the signal under treatment as a percentage of the control signal. With `C[C@@H](N)[C@H]1CC[C@H](C(=O)Nc2ccncc2)CC1`, the residual activity in test [1] is 90%; in test [2], 92%; in test [3], 111% (inactive); in test [4], 110%; in test [5], 108%; in test [6], 102%. Also, the residual activity in test [7] was 109%; in test [8], 113%; in test [9] it was 104%.
